Measured values reported in PubChem BioAssay (NCI).
Compounds without any hit were thinned out: in the full panel of roughly 79,000, 15% have a hit. The source made the active and inactive calls. No stated cut-off is given here; in the data, active means growth inhibition above about 70%; inactive means the rest.

Assays:
[1] = NCI Yeast Anticancer Drug Screen. Data for the wt2 strain (AID 169);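 further: 0% = growth of vehicle-treated yeast cultures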; conditions: S. cerevisiae wt2 strain growth inhibition, active compounds read high
In short: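 Yeast cells were exposed to test compounds, and growth inhibition was measured relative to vehicle-treated controls.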

[2] = NCI Yeast Anticancer Drug Screen. Data for the mlh1 strain (AID 171);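 further: 0% = growth of vehicle-treated control cultures of the same strain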; conditions: S. cerevisiae mlh1 strain growth inhibition, active compounds read high
In short: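 Yeast carrying a defined genetic alteration in DNA damage repair or cell cycle control were exposed to test compounds. Growth inhibition was measured relative to vehicle-treated controls.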

[3] = NCI Yeast Anticancer Drug Screen. Data for the sgs1 strain (AID 173);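 further: 0% = growth of vehicle-only control cultures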; conditions: S. cerevisiae sgs1 mutant, active compounds read high
In short: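 Yeast mutant strains carrying defined defects in DNA damage repair or cell cycle control were exposed to test compounds. Growth inhibition was scored against vehicle-treated controls.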

[4] = NCI Yeast Anticancer Drug Screen. Data for the mlh1 rad18 strain (AID 175); conditions: S. cerevisiae mlh1 rad18 strain growth inhibition, active compounds read high
In short: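 Growth inhibition of the yeast strain was measured after compound exposure and expressed relative to vehicle-treated controls. The strain carries defined defects in DNA damage repair.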

[5] = NCI Yeast Anticancer Drug Screen. Data for the rad18 strain (AID 177); conditions: S. cerevisiae rad18 mutant growth inhibition, active compounds read high
In short: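 Yeast carrying a defined DNA damage repair alteration were exposed to compounds. Growth inhibition was expressed relative to vehicle-treated controls.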

[6] = NCI Yeast Anticancer Drug Screen. Data for the rad52 strain (AID 147);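 further: 0% = growth of vehicle-treated control cultures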; conditions: S. cerevisiae rad52 mutant growth inhibition, active compounds read high
In short: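 Yeast strain carrying a DNA damage repair alteration was exposed to test compounds. Growth inhibition was measured relative to vehicle-treated controls.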

[7] = NCI Yeast Anticancer Drug Screen. Data for the wt1 strain (AID 149);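 further: 0% = growth of vehicle-treated wt1 cultures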; conditions: S. cerevisiae wt1 strain (SPY 50644) growth inhibition, active compounds read high
In short: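 wt1 strain grown with compound or vehicle; inhibition taken from the growth difference.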

[8] = NCI Yeast Anticancer Drug Screen. Data for the rad50EPP+ strain (AID 151);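 further: 0% = growth of vehicle-treated control cultures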; conditions: S. cerevisiae rad50 mutant strain, active compounds read high
In short: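 Yeast strain carrying rad50 alteration (rad50EPP+) exposed to compounds; growth inhibition measured relative to vehicle-treated controls.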

[9] = NCI Yeast Anticancer Drug Screen. Data for the mgt1 strain (AID 153); conditions: S. cerevisiae mgt1 mutant growth inhibition, active compounds read high
In short: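 Yeast mgt1 strain (DNA repair/cell-cycle alteration panel) exposed to compounds; growth inhibition measured relative to vehicle-treated controls.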

[10] = NCI Yeast Anticancer Drug Screen. Data for the rad50 strain (AID 155);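 further: 0% = growth of vehicle-only cultures of the same strain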; conditions: S. cerevisiae rad50 strain growth inhibition, active compounds read high
In short: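 DNA repair mutant yeast, compound exposure, growth read-out; inhibition is taken relative to vehicle.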

[11] = NCI Yeast Anticancer Drug Screen. Data for the mec2-1 strain (AID 157); conditions: S. cerevisiae mec2-1 strain, active compounds read high
In short: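 mec2-1 yeast strain, carrying an alteration in DNA damage repair or cell cycle control, was exposed to compounds; growth inhibition was measured relative to vehicle-treated controls.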

[12] = NCI Yeast Anticancer Drug Screen. Data for the rad14 strain (AID 159);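 further: 0% = growth of vehicle-treated control cultures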; conditions: S. cerevisiae rad14 strain growth inhibition, active compounds read high
In short: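 DNA repair-defective yeast, compound-exposed; % growth inhibition derived by comparison with vehicle-treated controls.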

[13] = NCI Yeast Anticancer Drug Screen. Data for the sgs1 mgt1 strain (AID 161);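 further: 0% = growth of cultures given vehicle only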; conditions: S. cerevisiae sgs1 mgt1 strain, active compounds read high
In short: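 Compounds are added to genetically altered yeast, and growth is compared with cultures given vehicle alone to give percent inhibition.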

[14] = NCI Yeast Anticancer Drug Screen. Data for the CLN2oe strain (AID 163);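 further: 0% = growth of vehicle-only control cultures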; conditions: S. cerevisiae CLN2oe strain, active compounds read high
In short: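 Yeast cells carrying a defined cell-cycle control alteration were exposed to test compounds. Growth inhibition was scored against vehicle-treated control cultures.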

[15] = NCI Yeast Anticancer Drug Screen. Data for the cln2 rad14 strain (AID 165);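 further: 0% = growth equal to vehicle treated cultures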; conditions: S. cerevisiae cln2 rad14 strain, active compounds read high
In short: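 Yeast carrying cln2 and rad14 alterations (cell cycle control and DNA damage repair) were exposed to compounds. Growth inhibition was measured against vehicle-treated controls.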

[16] = NCI Yeast Anticancer Drug Screen. Data for the bub3 strain (AID 167); conditions: S. cerevisiae bub3 mutant strain, active compounds read high
In short: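 In this screen, a yeast mutant lacking normal mitotic checkpoint function is challenged with compound. Relative growth versus vehicle gives the inhibition value.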

[17] = at 5.0 µM (retest, dose inferred, filed as 0.5)
[18] = at 50.0 µM (retest, dose inferred, filed as 5.0)

Measured: growth inhibition

COc1ccc(C2CC(C)(N3CCCC3)Oc3cc4c(cc32)OCO4)cc1 (stereo unspecified)
inactive: [1]; at 1.2 µM -7% | [1]; at 3.7 µM -1% | [1]; at 11.0 µM -13% | [1]; at 33.0 µM 6% | [2]; at 1.2 µM 3% | [2]; at 3.7 µM -1% | [2]; at 11.0 µM -4% | [2]; at 33.0 µM 13% | [3]; at 1.2 µM -4% | [3]; at 3.7 µM 9% | [3]; at 11.0 µM -18% | [3]; at 33.0 µM 17% | [4]; [17] 2% | [5]; at 1.2 µM 5% | [5]; at 3.7 µM 7% | [5]; at 11.0 µM 12% | [5]; at 33.0 µM 35%
active: [1]; at 100.0 µM 92% | [2]; at 100.0 µM 83% | [3]; at 100.0 µM 83% | [4]; [18] 75% | [4]; at 50.0 µM 76.7% | [5]; at 100.0 µM 77%

COC(=O)C(Cl)(Cl)N=Nc1c(Cl)cc(Cl)c(C)c1Cl
inactive: [6]; at 1.2 µM -14% | [7]; at 1.2 µM -12% | [7]; at 3.7 µM 52% | [8]; at 1.2 µM 12% | [9]; at 1.2 µM -50% | [9]; at 3.7 µM 20% | [10]; at 1.2 µM -34% | [10]; at 3.7 µM 46% | [10]; [17] 49% | [11]; at 1.2 µM -40% | [11]; at 3.7 µM 68% | [11]; [17] 54% | [12]; at 1.2 µM -51% | [12]; at 3.7 µM 59% | [13]; [17] 14% | [13]; [18] 69% | [14]; at 1.2 µM 36% | [14]; at 3.7 µM 22% | [15]; [17] 2% | [15]; [18] -66% | [16]; at 1.2 µM -32% | [16]; at 3.7 µM 11% | [16]; [17] 5% | [16]; [18] -28% | [1]; at 1.2 µM -3% | [2]; at 1.2 µM -34% | [2]; at 3.7 µM 6% | [3]; at 1.2 µM 10% | [4]; [17] 59% | [5]; at 1.2 µM 28%
active: [6]; at 3.7 µM 83% | [6]; at 11.0 µM 97% | [6]; at 33.0 µM 98% | [6]; at 100.0 µM 97% | [7]; at 11.0 µM 99% | [7]; at 33.0 µM 99% | [7]; at 100.0 µM 99% | [8]; at 3.7 µM 83% | [8]; at 11.0 µM 99% | [8]; at 33.0 µM 99% | [8]; at 100.0 µM 99% | [9]; at 11.0 µM 96% | [9]; at 33.0 µM 98% | [9]; at 100.0 µM 99% | [10]; at 11.0 µM 96% | [10]; at 33.0 µM 92% | [10]; [18] 99% | [10]; at 50.0 µM 92.5% | [10]; at 100.0 µM 96% | [11]; at 11.0 µM 97% | [11]; at 33.0 µM 98% | [11]; [18] 99% | [11]; at 50.0 µM 91.3% | [11]; at 100.0 µM 98% | [12]; at 11.0 µM 80% | [12]; at 33.0 µM 99% | [12]; at 100.0 µM 98% | [13]; at 50.0 µM 91.9% | [14]; at 11.0 µM 97% | [14]; at 33.0 µM 99% | [14]; at 100.0 µM 99% | [15]; at 50.0 µM 88.2% | [16]; at 11.0 µM 92% | [16]; at 33.0 µM 98% | [16]; at 50.0 µM 93.2% | [16]; at 100.0 µM 98% | [1]; at 3.7 µM 89% | [1]; at 11.0 µM 99% | [1]; at 33.0 µM 99% | [1]; at 100.0 µM 99% | [2]; at 11.0 µM 96% | [2]; at 33.0 µM 100% | [2]; at 100.0 µM 100% | [3]; at 3.7 µM 88% | [3]; at 11.0 µM 87% | [3]; at 33.0 µM 99% | [3]; at 100.0 µM 100% | [4]; [18] 99% | [4]; at 50.0 µM 93.2% | [5]; at 3.7 µM 87% | [5]; at 11.0 µM 96% | [5]; at 33.0 µM 98% | [5]; at 100.0 µM 99%
